Here are results for 7 compounds from PubChem BioAssay (NCATS).

The structures appear in SMILES notation. Unmarked numbers belong to inactive results. Records with an inconclusive call do not appear. Active and inactive are the calls of the source. Unless noted, the call rests on the fitted dose curve; in most records, active means well fitted curve in either direction with a large enough effect (not every such curve was filed as active); inconclusive means small, poorly fitted or top-dose-only effect, or another doubt; inactive means flat fitted curve, though single readings scatter.

Test [1] is described as follows: AP1 Signaling Pathway (AID 357). Further: on the % scale 0 is the no-effect control and ±100 the full control effect. Conditions: ME-180 AP-1-bla reporter, EGF-induced, beta-lactamase ratio, 5 h; at 7.69 µM (top of the series) unless noted. The gist of the method:
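AP-1-bla ME-180 cells with beta-lactamase reporter under AP-1 response element, stimulated with EC50 EGF; compounds titrated, 5 hours at 37 degrees Celsius. CCF4 read at 460/530 nm ratio; positive and negative modulators judged by AC50.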

In test [2] the target is Cytochrome P450 1A2 (Homo sapiens) (UniProt P05177). In words: p450-cyp1a2 (AID 410; calls by dose curve; further: potency means the concentration at half of the fitted maximal effect). The method in brief:
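O-Demethylation of luciferin 6' methyl ether by human CYP1A2 is monitored as luciferase luminescence. Substrate sits at Km (100uM); enzyme is 20nM. Values are scaled to 57 uM furafylline as maximal inhibition.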

The nature of test [3]: NFAT Signaling Pathway (AID 444).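 Further: carbachol stimulus at about its EC50 of 1 µM final; on the % scale 0 is the no-effect control and ±100 the full control effect.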 Conditions: Jurkat NFAT-bla M1, carbachol, beta-lactamase ratio, 5 h; at 7.69 µM (top of the series) unless noted. The method in brief: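 Jurkat cells with NFAT-driven β-lactamase reporter and co-expressed M1 receptor, stimulated with carbachol (final 1 uM, ~EC50), compound titration, 5 h at 37 °C. CCF4 loaded 1 h at RT; 460/530 nm ratio gave %activity and AC50.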

Test [4] is described as follows: Stat Signaling Pathway (AID 446).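 Further: ME-180 cervical cancer cells given 40 pM IL-6 alongside compound; SIE-controlled beta-lactamase reporter measured as 460/530 nm FRET emission ratio; on the % scale 0 is the no-effect control and ±100 the full control effect.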 Conditions: ME-180 (cervical carcinoma) SIE beta-lactamase reporter, IL-6 stimulated, 5 h; at 7.69 µM (top of the series) unless noted. The gist of the method: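 Emission at 460 and 530 nm (excitation 405 nm) reports SIE-controlled beta-lactamase in ME-180 cells. Cells received compound with 40 pM IL-6 for 5 hrs at 37 C; data scaled between 300 pM IL-6 and 125 nM JAK-inhibitor controls.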

The target of test [5] is Glucocorticoid receptor (Homo sapiens) (UniProt P04150). The experiment in a line: GR-GFP Redistribution (AID 450;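 active means compounds whose dose series gives a full or clear partial fitted curve of increased nuclear translocation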; further: potency means the concentration at half of the fitted maximal effect). Conditions: U2OS GR-GFP nuclear translocation, laser cytometry, 2 h.
Test [6] shares this target. In words: GR-EFC Redistribution (AID 451; calls by dose curve; further: potency means the concentration at half of the fitted maximal effect). Conditions: CHO-K1 GR-EFC translocation, beta-gal luminescence, 2 h. The method in brief: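 CHO-K1 cells expressing nuclear EA and GR-ED fragments of b-gal; compounds titrated up to 46 uM final, 2 h at 37 C. GR nuclear translocation read as complemented b-gal luminescence after 1 h RT detection.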
Test [7] addresses Mitogen-activated protein kinase 10 (Mus musculus) (UniProt Q61831). The experiment in a line: JNK3 AlphaScreen Assay (AID 530).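 Further: kinase came from lysate of stimulated human HepG2 cells; signal reports phosphorylation of biotinylated GST-cJun 1-79 at Ser73 with 10 µM ATP; on the % scale 0 is the no-effect control and ±100 the full control effect.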 The gist of the method:
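Activity was read by AlphaScreen after JNK3-containing HepG2 lysate (cytokine pre-activated) phosphorylated biotinylated GST-cJun with 10 uM ATP at room temperature. Phospho-Ser73 cJun antibody with Protein-A acceptor beads provided detection.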
Background: Bead proximity is the source of the signal in Alpha formats.

Test [8] addresses 3',5'-cyclic-AMP phosphodiesterase 4B (Homo sapiens) (UniProt Q07343). The experiment in a line: qHTS Assay for Inhibitors of PDE-IV (AID 607; active means well fitted activation curve with a large enough effect in the main read-out, with a control signal flat, not every such curve was filed as active; further: % of control where 0% means no effect). The method in brief:
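The readout is membrane depolarisation from a cAMP-sensing CNG channel, detected with a potential dye at ex 535/em 590. Cells were HEK293-derived (endogenous PDE-IV) at 1000 cells/well, titrated up to 22.9 uM final.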
For orientation: qHTS replaces the single test concentration by a dilution series.

For test [9], the target named is Cytochrome P450 2C19 (Homo sapiens) (UniProt P33261). The experiment in a line: qHTS Assay for Inhibitors and Substrates of Cytochrome P450 2C19 (AID 899; active means well fitted curve in the direction sought with a large enough effect; an effect the other way counts as inactive or inconclusive; further: nearly all actives have a fitted effect of over 60% in size; further: potency means the concentration at half of the fitted maximal effect). The gist of the method: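 Signal comes from luciferase acting on luciferin released by CYP2C19-mediated hydroxylation of Luciferin-H EGE, 10uM (KM). Assay mix: 5nM enzyme, 50mM KPO4; 60 min at 37C with NADPH regeneration. Data normalized against 57uM ketoconazole.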

Test [10] has as its target Cytochrome P450 2C9 (Homo sapiens) (UniProt P11712). In words: qHTS Assay for Inhibitors and Substrates of Cytochrome P450 2C9 (AID 883; active means well fitted curve in the direction sought with a large enough effect; an effect the other way counts as inactive or inconclusive; further: nearly all actives have a fitted effect of over 60% in size). The method in brief: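 Signal: luciferase luminescence reporting luciferin produced by CYP2C9. Conditions: 10nM enzyme, Luciferin-H 100uM at KM, 25mM KPO4, 37C, 60 min NADPH-driven reaction. Reference: 57uM sulphaphenazole as 100% inhibition.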

The target of test [11] is Cytochrome P450 2D6 (Homo sapiens) (UniProt P10635). The experiment in a line: qHTS Assay for Inhibitors and Substrates of Cytochrome P450 2D6 (AID 891; active means well fitted curve in the direction sought with a large enough effect; an effect the other way counts as inactive or inconclusive;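 further: luciferin methyl ether substrate demethylated by CYP2D6 with NADPH regeneration; on the % scale 0 is the no-effect control and ±100 the full control effect; nearly all actives have a fitted effect of over 60% in size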). The method in brief: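 Luminescent read-out of luciferin formed by 5 nM human CYP2D6 demethylating 30 uM Luciferin-ME EGE (Km level) over 60 min at room temperature after NADPH regeneration addition. Data normalized to full inhibition by 1.43 uM quinidine.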

In test [12] the target is Guanine nucleotide-binding protein G(i) subunit alpha-1 (Homo sapiens) (UniProt P63096). The experiment in a line: qHTS Assay for Inhibitors of RGS12 GoLoco Motif Activity (Green Fluorophore) (AID 879; active means well fitted curve in the direction sought with a large enough effect; an effect the other way counts as inactive or inconclusive;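 further: 0% = labeled peptide with Gαi1 and full inhibition = labeled peptide alone without protein; negative values mean loss of peptide binding seen as reduced polarization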). The gist of the method:
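A drop in FITC polarization marked displacement of the FITC-tagged RGS12 GoLoco peptide (10 nM) from Gαi1 (50 nM). Compounds were incubated 10 min at room temperature in Tris pH 7.5 buffer containing 150 mM NaCl, 0.1 mM GDP and 0.05% NP40; unlabeled peptide titration served as control.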

A short description of test [13]: qHTS Assay for Identification of Small Molecule Antagonists for NFkB Signaling Pathway (AID 895; active means well fitted inhibition curve with a large enough effect in the signal ratio, with a control signal flat, not every such curve was filed as active; the % refers to the signal ratio; further: potency means the concentration at half of the fitted maximal effect). The method in brief:
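ME-180 NFkB-bla cells (beta-lactamase under NFkB response element), plated overnight, treated with compound then 10 pM TNF alpha (about EC50) for 5 hrs at 37 C. LiveBLAzer FRET read at 460/530 nm emission, 405 nm excitation.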

The target of test [14] is Muscarinic acetylcholine receptor M1 (Rattus norvegicus) (UniProt P08482). In words: qHTS Assay for Antagonists of Acetylcholine Muscarinic M1 Receptor: Measurement of IP-One Response (AID 944; active means well fitted curve in the direction sought with a large enough effect; an effect the other way counts as inactive or inconclusive; further: nearly all actives have a fitted effect of over 75% in size). The method in brief:
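Antagonist mode with rat M1 receptor transfected into CHO cells. Compound is added first for 10 min, carbachol at its EC80 follows for 30 min, and lysis reagents then allow TR-FRET detection of accumulated IP1.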

The target of test [15] is Pyruvate kinase (Leishmania mexicana) (UniProt Q27686). The experiment in a line: qHTS Validation Assay for Inhibitors of Leishmania Mexicana Pyruvate Kinase (AID 945; active means well fitted curve in the direction sought with a large enough effect; an effect the other way counts as inactive or inconclusive;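 further: 0% = DMSO only neutral control wells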). The gist of the method:
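Eight-point qHTS titrations in triplicate, data normalized to DMSO neutral control. Reaction: 0.2 nM LmPYK E451W mutant, 0.5 mM PEP, 0.1 mM ADP, 7 mM MgCl2, pH 7.2, one hour at room temperature; luminescent ATP detection.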

Test [16] has as its target Pyruvate kinase PKM (Homo sapiens) (UniProt P14618). In words: qHTS Assay for Activators of Human Muscle Pyruvate Kinase (AID 954; active means well fitted curve in the direction sought with a large enough effect, not every such curve was filed as active;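 further: 0% = uninhibited enzyme and -100% = no enzyme or full thiadiazolimine inhibition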). The gist of the method:
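PKM2, human, >95% pure, 0.1 nM; PEP 0.5 mM (Km), ADP 0.1 mM; 50 mM imidazole pH 7.2, 50 mM KCl, 0.01% Tween 20, 0.05% BSA; 1 h RT; luciferase luminescence readout.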

In test [17] the target is Alpha-galactosidase A (Homo sapiens) (UniProt P06280). In words: Counterscreen for Glucocerebrosidase Inhibitors: qHTS Assay for Human alpha-Galactosidase at pH 4.5 (AID 992; active means well fitted curve in the direction sought with a large enough effect; an effect the other way counts as inactive or inconclusive; further: 0% is about no effect). The gist of the method: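 Fluorogenic 4-MU alpha-D-galactoside (80 uM) hydrolysis, 2 nM enzyme, pH 4.5 citrate buffer + 0.005% Tween-20; 20 min RT; NaOH/glycine pH 10 stop; Ex365/Em440. Compounds titrated 0.7 nM–77 uM; Hill-equation AC50.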
(Counterscreens check selectivity or assay interference.)

For test [18], the target named is alpha-glucosidase (Oryza sativa, rice) (UniProt Q653V4). In words: Counterscreen for Glucocerebrosidase Inhibitors: qHTS Assay for Rice alpha-Glucosidase at pH 5.0 (AID 997; active means well fitted curve in the direction sought with a large enough effect; an effect the other way counts as inactive or inconclusive;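 further: 0% = full activity with enzyme and -100% = basal without enzyme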). The method in brief: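 Endpoint fluorogenic assay at pH 5.0: compounds (0.7 nM to 77 uM) titrated against 4 nM rice enzyme and 400 uM 4-MU-alpha-glucoside for 20 min at room temperature; NaOH/glycine stop, read ex 365/em 440 nm, Hill-fitted AC50.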

Sequence of Cytochrome P450 1A2 (Homo sapiens) (P05177 whole entry, looked up): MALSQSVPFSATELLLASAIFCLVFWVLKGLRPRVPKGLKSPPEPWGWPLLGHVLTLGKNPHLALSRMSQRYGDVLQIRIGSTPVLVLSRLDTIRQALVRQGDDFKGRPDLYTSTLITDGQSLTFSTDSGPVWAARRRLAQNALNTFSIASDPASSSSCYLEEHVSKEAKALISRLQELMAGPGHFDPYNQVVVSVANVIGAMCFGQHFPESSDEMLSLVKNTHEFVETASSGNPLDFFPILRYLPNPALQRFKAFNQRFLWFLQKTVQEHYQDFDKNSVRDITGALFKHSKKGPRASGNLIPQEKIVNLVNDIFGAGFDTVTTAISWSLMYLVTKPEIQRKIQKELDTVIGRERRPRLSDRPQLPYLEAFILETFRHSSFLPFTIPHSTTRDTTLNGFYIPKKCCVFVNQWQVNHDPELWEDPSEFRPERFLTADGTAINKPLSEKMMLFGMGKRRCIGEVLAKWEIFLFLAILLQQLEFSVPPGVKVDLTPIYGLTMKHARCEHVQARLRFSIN
Sequence of Cytochrome P450 2C19 (Homo sapiens) (P33261 whole entry, looked up): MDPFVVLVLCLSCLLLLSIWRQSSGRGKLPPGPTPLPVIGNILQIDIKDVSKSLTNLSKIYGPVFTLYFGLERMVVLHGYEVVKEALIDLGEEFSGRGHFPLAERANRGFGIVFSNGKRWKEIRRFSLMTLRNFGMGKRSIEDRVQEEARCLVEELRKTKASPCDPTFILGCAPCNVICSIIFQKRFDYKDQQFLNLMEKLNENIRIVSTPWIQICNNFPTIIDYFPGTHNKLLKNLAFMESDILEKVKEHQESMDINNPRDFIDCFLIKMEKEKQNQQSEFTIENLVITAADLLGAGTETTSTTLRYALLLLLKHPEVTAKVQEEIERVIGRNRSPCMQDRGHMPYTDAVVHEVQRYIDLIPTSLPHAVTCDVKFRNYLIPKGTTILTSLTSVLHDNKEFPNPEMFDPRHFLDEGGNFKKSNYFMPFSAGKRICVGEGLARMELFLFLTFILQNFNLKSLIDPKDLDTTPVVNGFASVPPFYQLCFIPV
Sequence of Glucocorticoid receptor (Homo sapiens) (P04150 whole entry, looked up, the tested form may be a part): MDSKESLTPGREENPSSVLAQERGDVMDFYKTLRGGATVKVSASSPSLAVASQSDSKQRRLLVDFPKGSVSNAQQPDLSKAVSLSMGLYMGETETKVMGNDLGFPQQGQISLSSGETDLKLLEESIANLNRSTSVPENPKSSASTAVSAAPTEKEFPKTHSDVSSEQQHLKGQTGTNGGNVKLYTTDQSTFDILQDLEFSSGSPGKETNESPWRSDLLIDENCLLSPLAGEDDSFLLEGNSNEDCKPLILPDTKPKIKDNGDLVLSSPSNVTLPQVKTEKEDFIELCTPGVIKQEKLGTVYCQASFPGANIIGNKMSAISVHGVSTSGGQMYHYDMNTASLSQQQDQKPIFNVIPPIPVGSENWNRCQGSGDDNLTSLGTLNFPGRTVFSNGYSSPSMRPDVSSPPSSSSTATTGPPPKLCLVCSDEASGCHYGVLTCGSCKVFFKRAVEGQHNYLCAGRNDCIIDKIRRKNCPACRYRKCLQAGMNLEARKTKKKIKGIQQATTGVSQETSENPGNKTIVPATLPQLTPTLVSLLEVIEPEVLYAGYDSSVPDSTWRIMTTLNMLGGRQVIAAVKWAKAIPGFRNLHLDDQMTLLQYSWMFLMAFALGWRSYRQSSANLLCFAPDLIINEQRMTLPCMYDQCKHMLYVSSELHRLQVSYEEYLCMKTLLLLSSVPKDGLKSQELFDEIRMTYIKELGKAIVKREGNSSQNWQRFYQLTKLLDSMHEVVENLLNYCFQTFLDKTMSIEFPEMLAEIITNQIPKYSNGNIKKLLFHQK
Sequence of Cytochrome P450 2D6 (Homo sapiens) (P10635 whole entry, looked up): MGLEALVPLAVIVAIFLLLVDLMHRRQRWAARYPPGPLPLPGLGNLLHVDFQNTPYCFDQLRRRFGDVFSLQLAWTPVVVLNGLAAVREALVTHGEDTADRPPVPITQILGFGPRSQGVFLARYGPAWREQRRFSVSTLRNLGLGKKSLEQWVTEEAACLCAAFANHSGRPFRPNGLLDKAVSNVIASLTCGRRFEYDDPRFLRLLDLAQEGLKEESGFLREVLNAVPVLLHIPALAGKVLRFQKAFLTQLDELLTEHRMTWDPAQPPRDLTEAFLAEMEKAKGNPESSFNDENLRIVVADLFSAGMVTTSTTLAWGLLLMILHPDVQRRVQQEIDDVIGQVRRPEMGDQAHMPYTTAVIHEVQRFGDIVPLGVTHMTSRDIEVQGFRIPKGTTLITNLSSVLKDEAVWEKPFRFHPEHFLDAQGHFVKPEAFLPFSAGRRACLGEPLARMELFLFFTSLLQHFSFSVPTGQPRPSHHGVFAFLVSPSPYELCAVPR
Sequence of 3',5'-cyclic-AMP phosphodiesterase 4B (Homo sapiens) (Q07343 whole entry, looked up): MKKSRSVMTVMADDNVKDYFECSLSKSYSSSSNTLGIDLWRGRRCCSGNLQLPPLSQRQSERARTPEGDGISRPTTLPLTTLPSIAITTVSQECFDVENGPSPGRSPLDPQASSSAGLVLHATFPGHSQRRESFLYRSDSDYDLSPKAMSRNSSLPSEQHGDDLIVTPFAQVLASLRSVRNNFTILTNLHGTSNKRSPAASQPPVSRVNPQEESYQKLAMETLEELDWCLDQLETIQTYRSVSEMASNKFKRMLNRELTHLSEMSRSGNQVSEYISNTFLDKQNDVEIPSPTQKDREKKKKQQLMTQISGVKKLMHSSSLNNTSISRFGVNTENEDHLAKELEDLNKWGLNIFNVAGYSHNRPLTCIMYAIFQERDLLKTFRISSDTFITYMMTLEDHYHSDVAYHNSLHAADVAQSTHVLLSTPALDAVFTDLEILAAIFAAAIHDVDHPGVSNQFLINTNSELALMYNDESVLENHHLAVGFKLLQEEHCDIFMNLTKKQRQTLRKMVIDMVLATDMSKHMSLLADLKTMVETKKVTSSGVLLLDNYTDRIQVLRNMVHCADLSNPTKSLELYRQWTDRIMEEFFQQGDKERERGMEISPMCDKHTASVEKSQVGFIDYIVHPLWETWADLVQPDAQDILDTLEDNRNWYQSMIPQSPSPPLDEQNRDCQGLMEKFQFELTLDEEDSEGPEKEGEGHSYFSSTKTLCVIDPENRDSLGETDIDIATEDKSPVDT
Sequence of Cytochrome P450 2C9 (Homo sapiens) (P11712 whole entry, looked up): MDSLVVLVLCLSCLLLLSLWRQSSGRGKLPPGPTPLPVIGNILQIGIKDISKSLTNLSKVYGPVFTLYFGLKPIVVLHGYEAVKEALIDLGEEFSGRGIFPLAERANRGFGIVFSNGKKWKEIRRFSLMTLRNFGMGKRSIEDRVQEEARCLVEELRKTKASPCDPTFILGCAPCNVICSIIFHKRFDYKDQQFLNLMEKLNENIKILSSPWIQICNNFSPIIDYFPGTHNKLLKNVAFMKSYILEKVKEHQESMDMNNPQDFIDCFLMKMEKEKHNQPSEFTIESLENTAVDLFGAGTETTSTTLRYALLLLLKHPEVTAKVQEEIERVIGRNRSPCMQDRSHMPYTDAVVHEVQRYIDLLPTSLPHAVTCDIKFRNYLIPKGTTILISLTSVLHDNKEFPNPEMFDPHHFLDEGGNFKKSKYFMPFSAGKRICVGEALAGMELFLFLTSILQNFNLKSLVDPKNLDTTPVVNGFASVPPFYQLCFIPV
Sequence of Guanine nucleotide-binding protein G(i) subunit alpha-1 (Homo sapiens) (P63096 whole entry, looked up): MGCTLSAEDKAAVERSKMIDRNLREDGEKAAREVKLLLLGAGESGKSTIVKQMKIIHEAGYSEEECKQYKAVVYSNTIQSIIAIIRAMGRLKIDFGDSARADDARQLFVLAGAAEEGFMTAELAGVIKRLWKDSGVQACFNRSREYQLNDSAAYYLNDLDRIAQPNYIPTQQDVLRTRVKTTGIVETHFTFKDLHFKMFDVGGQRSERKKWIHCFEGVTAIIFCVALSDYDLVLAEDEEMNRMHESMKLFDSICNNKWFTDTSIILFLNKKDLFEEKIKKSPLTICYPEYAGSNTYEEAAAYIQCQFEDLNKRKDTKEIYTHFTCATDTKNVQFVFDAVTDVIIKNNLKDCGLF
Sequence of Muscarinic acetylcholine receptor M1 (Rattus norvegicus) (P08482 whole entry, looked up): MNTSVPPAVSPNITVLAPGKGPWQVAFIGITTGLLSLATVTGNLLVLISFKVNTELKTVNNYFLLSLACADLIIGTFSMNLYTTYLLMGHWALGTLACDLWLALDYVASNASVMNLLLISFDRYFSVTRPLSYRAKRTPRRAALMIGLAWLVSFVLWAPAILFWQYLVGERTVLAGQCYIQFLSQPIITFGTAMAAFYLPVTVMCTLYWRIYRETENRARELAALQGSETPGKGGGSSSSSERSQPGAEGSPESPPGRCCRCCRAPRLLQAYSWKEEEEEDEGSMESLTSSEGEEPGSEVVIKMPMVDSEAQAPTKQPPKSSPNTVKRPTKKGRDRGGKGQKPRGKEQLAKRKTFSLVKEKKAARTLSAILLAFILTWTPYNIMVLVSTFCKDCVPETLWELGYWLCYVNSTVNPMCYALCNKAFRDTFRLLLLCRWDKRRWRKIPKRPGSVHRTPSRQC
Sequence of Pyruvate kinase (Leishmania mexicana) (Q27686 2-499 E452W): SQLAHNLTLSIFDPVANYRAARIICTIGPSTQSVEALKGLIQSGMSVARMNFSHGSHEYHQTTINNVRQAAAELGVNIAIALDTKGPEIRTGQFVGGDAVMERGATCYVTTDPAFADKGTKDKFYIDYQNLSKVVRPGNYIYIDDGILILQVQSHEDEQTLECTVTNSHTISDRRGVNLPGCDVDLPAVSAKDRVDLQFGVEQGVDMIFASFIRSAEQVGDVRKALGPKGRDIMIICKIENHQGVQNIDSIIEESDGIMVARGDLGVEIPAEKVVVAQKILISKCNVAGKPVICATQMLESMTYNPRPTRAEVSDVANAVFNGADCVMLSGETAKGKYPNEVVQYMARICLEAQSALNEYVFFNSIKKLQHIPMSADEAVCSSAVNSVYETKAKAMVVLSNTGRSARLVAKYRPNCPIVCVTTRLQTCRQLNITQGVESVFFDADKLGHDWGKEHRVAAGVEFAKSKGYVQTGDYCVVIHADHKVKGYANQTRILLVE

In the case of `CN(Cc1cc(C(C)(C)C)cc(Br)c1O)Cc1cc(C(C)(C)C)cc(Br)c1O`, the values for the activity change, negative = inhibition in [1] and in test [3] were -2.5% and 11.8%, respectively. Besides, the Potency was 3.16 µM (active) in test [2], more than 46 µM in test [5], more than 9.22 µM in [6] and 3.16 µM (active) in test [9]. In addition, in test [4], the activity, negative = inhibition is 7.17%. The Potency result in [7] and in [8] was “inactive” throughout.
With `N[C@@H](C(=O)O)[C@H](O)C(=O)O`, the activity change, negative = inhibition in test [1] was -4.8% [at 38 µM]; in [3], -3.19% [at 38 µM]. Moreover, the Potency entry in test [2], in [8], in test [10], in test [11] and in test [9] was “inactive” throughout. The activity, negative = inhibition in test [4] was 8.48% [at 38 µM]. The Potency in test [5] and in [6] was more than 46 µM each time.
Regarding `O=c1[nH]c(=O)n([C@H]2C[C@H](O)[C@H](CO)O2)cc1Br`, the figures for the activity change, negative = inhibition in test [1] and in test [3] were 14.9% [at 38 µM] and 2.6% [at 38 µM], respectively. In addition, the Potency entry in [2], in test [7], in [8], in [10], in test [11] and in [9] was “inactive” each time. Further, the activity, negative = inhibition in [4] was 4.48% [at 38 µM].
In the case of `C=C[C@H]1CN2CC[C@@H]1C[C@H]2[C@@H](O)c1ccnc2ccc(OC)cc12`, the values for the activity change, negative = inhibition in [1] and in test [3] were -5.24% [at 17.2 µM] and -13% [at 17.2 µM], respectively. For the same compound, the Potency entry in test [2] and in test [7] was “inactive” in each case. Also, the activity, negative = inhibition in test [4] was -9.97% [at 17.2 µM]. The call in test [10] was inactive.
Regarding `C=CCN1CCc2c(cc(O)c(O)c2Cl)[C@H](c2ccccc2)C1`, the activity change, negative = inhibition in [1] was -17.1% [at 38 µM]; in [3], -17.9% [at 38 µM]. Also, the Potency was 20 µM (active) in test [2], more than 46 µM in [5], more than 46 µM in test [6] and 12.6 µM (active) in test [13]. Moreover, the Potency entry in test [7], in test [8], in [14] and in [18] was “inactive” each time. The result in test [12], in test [15], in test [16] and in test [17] was inactive.
As for `Nc1ccn([C@H]2CC[C@H](CO)O2)c(=O)n1`, the activity change, negative = inhibition in [1] is 15.8% [at 38 µM]; in [3] it was 5.71% [at 38 µM]. Besides, the Potency result in test [2], in [7], in [8], in test [10], in test [11] and in test [9] was “inactive” throughout. Also, the activity, negative = inhibition in test [4] was -0.228% [at 38 µM].
`CC(=O)OCC(=O)[C@@]1(O)CC[C@@H]2[C@@H]3CCC4=CC(=O)CC[C@@]4(C)[C@H]3C(=O)C[C@]21C`: the values for the activity change, negative = inhibition in test [1] and in test [3] were 4.78% [at 38 µM] and 5.8% [at 38 µM], respectively. Also, the Potency result in [2], in test [7], in [8], in [10], in [11] and in test [9] was “inactive” in each case. For the same compound, the activity, negative = inhibition in test [4] is -12.6% [at 38 µM]. In addition, the Potency in test [6] is more than 46 µM.
